Screening data as filed in PubChem.
Hits are enriched below; roughly 2.4% of the tested compounds scored in any of these assays.
Platelet DG rel – platelet dense granule release activity; human platelet-rich plasma, SFLLRN dense granule ATP release, luminescence; inhibition, %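 (compounds screened at 7.5 µM in platelet-rich plasma)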; 0.22% of 300,000 active;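 active = mean replicate score, as percent of positive control, at or above 50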
SENP8 block-1 – SENP8 (human) protease inhibition. Q96LD8. recombinant SENP8, Nedd8 substrate fluorescence. inhibition, % at 20 µM. 0.64% of 360,000 active. AID 602440; in the data active = inhibition mostly above about 40%, no sharp cut-off; inactive = mostly below about 27%
Target sequence (Q96LD8 whole entry, looked up): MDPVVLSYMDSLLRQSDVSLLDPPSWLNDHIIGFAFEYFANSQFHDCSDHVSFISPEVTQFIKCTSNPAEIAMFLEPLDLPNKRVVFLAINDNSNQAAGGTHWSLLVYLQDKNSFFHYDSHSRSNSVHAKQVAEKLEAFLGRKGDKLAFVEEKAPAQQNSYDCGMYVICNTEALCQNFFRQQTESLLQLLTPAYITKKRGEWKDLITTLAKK
SENP6 block – inhibitors of human SENP6 protease | Recombinant SENP6 catalytic domain, aminoluciferin luminescence | inhibition, % at 10 µM | AID 2599 | Q9GZR1 | 1.8% of 330,000 active;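 active = inhibition above about 50% at the single tested dose, limit read from the data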;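 note: plate controls were DMSO wells with enzyme for no effect and DMSO wells lacking enzyme for full effect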
SENP7 inh – SENP7 protease inhibition. AID 434973. 1.5% of 330,000 active. inhibition, % at 5 µM. recombinant SENP7, Z-RLRGG-aminoluciferin luminescence, 40 min;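 active = inhibition above about 50% at the single test dose, limit read from the data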;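 note: plate controls were DMSO with enzyme for no effect and no enzyme buffer wells for full effect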
SENP8 block-2 – SENP8 protease inhibition; Q96LD8; purified SENP8, Z-RLRGG-aminoluciferin cleavage, luminescence; inhibition, % at 10 µM; 1.2% of 330,000 active; AID 2540; in the data active = inhibition above about 50%
SENP8 confirm – confirmation of human SENP8 protease inhibitors | shares compounds with SENP7 inh | AID 488912 | 40% of 6,200 active | inhibition, % at 12.5 µM | Recombinant SENP8, Z-RLRGG-aminoluciferin luminescence, 60 min;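 active = mean inhibition across replicates above about 50%, limit read from the data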
SENP6 confirm – human SENP6 inhibition, confirmed; AID 488915; recombinant SENP6, Z-RLRGG-aminoluciferin luminescence; shares compounds with SENP7 inh; 58% of 6,200 active; inhibition, % at 12.5 µM
SENP7 conf – confirmation of human SENP7 protease inhibitors | inhibition, % at 12.5 µM | 69% of 6,200 active | shares compounds with SENP7 inh | AID 488917 | recombinant SENP7, Z-RLRGG-aminoluciferin luminescence, 40 min
Casp3 SENP sel – inhibits human caspase-3 in SENP selectivity test; shares compounds with SENP7 inh; purified caspase-3, Z-DEVD-aminoluciferin luminescence, 60 min; inhibition, % at 12.5 µM; 60% of 6,200 active; AID 488918;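 active = mean inhibition above about 50%, limit read from the data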;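 note: plate controls were enzyme with DMSO for no effect and wells without caspase-3 for full effect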
Target sequence (P42574 28-227 limits assumed): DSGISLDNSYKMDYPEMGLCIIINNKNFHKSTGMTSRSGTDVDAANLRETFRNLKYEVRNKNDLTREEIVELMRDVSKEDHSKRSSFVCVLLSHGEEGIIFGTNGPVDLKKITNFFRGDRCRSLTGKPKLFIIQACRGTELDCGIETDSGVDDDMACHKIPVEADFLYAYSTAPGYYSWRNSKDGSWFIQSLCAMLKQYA
SENP luc ctr – interferes with luciferase luminescence in SENP counter-screen | shares compounds with SENP7 inh | Pre-incubated SENP8/Z-RLRGG-aminoluciferin, luciferase luminescence interference | inhibition, % at 12.5 µM | 39% of 6,200 active | AID 488919;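 active = mean inhibition above about 50% when retested at one dose, limit read from the data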;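 note: plate controls were DMSO wells with completed reaction for no effect and substrate without enzyme for full effect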
The depositor's hits bear a star; i = inactive; x = no result given.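 Rule for the calls, unless noted: active = mean inhibition above about 50% in the one-dose retest (limit read from the data); inactive = the rest.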

SMILES	Platelet DG rel	SENP8 block-1	SENP6 block	SENP7 inh	SENP8 block-2	SENP8 confirm	SENP6 confirm	SENP7 conf	Casp3 SENP sel	SENP luc ctr
Cc1nn(CC(=O)NCC(C)c2ccccc2)c(=O)c2cc(-c3ccccc3)nn12 (configuration not stated)	9	23	0	0	5	x	x	x	x	x
Cc1cccc(CNC(=O)C(C)n2nc(C)c3c(C)n(-c4ccccc4)nc3c2=O)c1 (configuration not stated)	3	7	-7	7	-13	x	x	x	x	x
CCOc1ccc(S(=O)(=O)N(CC)CC)cc1NC(=O)CSCc1c(C)noc1C	-3	-48	-21	-8	-11	x	x	x	x	x
Cc1ccc(S(=O)(=O)N2CCOCC2)cc1NC(=O)CNCC1CCCCC1	4	17	-12	-4	-2	x	x	x	x	x
O=C(N/N=C/c1ccc(OCc2ccccc2)cc1)c1cccs1	4	-46	-7	22	2	x	x	x	x	x
COc1ccc2nc(SCC(C)=O)c(C#N)cc2c1	2	-52	69*	60*	61*	0	72*	92*	72*	52*
CC(C)(C)OC(=O)C[C@H]1C/C=C\C[C@@H](CC(=O)NCCO)C(=O)NC[C@@H](c2ccccc2)OC1=O	x	8	-9	2	8	x	x	x	x	x
O=[N+]([O-])c1c(NCCCO)cc(Sc2nc3ccccc3s2)c2nonc12	-9	26	82*	80*	91*	7	13	0	-3	0
Cc1cccc(C)c1NC(=O)C1(C)CN(S(C)(=O)=O)CC(=O)N1Cc1cccs1 (configuration not stated)	x	18	x	x	x	x	x	x	x	x
CCOC(=O)N/N=C(/C)c1cccc(-n2cnnn2)c1	1	5	-3	3	9	x	x	x	x	x
Cc1ccccc1Cn1nnc(-c2cccc(C(=O)O)c2)n1	14	6	71*	33	31	64*	61*	86*	52*	72*
NC(=O)c1ccccc1NC(=O)c1ccc2c(c1)OCO2	20	-11	70*	70*	57*	-22	52*	88*	81*	39
CC(O)CNC(=O)Cc1cc(=O)[nH]c(=O)[nH]1 (configuration not stated)	20	9	-18	-9	-5	x	x	x	x	x
Nc1ccc(-c2cc3ccccc3c(=O)o2)cc1	x	-478	53*	26	41	44	45	77*	55*	1
COC(=O)c1ccccc1S(=O)(=O)NNC(=O)c1nn(C)c(=O)c2ccccc12	x	-3	-7	0	-3	x	x	x	x	x
Cc1nc2ccc(S(=O)(=O)NCC(=O)NCCc3ccc(Cl)cc3)cc2s1	-1	20	-11	4	-2	x	x	x	x	x
O=C(COc1ccc(C(F)(F)F)cc1[N+](=O)[O-])Nc1cccc(C(F)(F)F)c1	-10	21	-13	6	-8	x	x	x	x	x
CC(=O)Nc1ccc(N/C=C/C(=O)c2ccccc2)cc1	12	-72	70*	55*	50*	45	66*	90*	78*	31
Cc1noc(C)c1C(=O)OCC(=O)c1cc(C)n(Cc2ccccc2Cl)c1C	0	8	68*	26	4	2	10	45	30	14
Cn1cc(Cl)c(C(=O)N/N=C/c2ccc3c4c(cccc24)CC3)n1	17	-380	40	53*	33	-7	2	20	13	1
Cc1ccc(COc2ccc(/C=N/O)cc2)cc1	2	2	70*	57*	45	71*	70*	86*	48	47
O=C(/C=C/c1ccccc1O)c1ccccc1	x	-1	x	x	x	x	x	x	x	x
Cc1nn(CC(=O)NC2(C)CCS(=O)(=O)C2)c(C)c1S(=O)(=O)N(C)C (configuration not stated)	x	4	-4	11	-8	x	x	x	x	x
Cc1cc(C)nc(NC(=O)/C=C/c2cccs2)c1	23	-6	34	54*	28	28	28	72*	55*	55*
Cc1ccc([C@@H]2C[C@H]3[C@@H](CN2S(=O)(=O)c2ccc(Cl)cc2)C(=O)C[C@@H](c2ccc(Cl)cc2)N3S(=O)(=O)c2ccccc2C)cc1	x	3	x	x	x	x	x	x	x	x
SMILES	Platelet DG rel	SENP8 block-1	SENP6 block	SENP7 inh	SENP8 block-2	SENP8 confirm	SENP6 confirm	SENP7 conf	Casp3 SENP sel	SENP luc ctr
O=C(NCCc1nnc2ccc(NCCCN3CCOCC3)nn12)c1ccccc1	17	-4	-2	-2	3	x	x	x	x	x
COc1ccc(S(=O)(=O)N2CCOCC2)cc1NC(=O)CCCOc1ccc(Cl)cc1C	x	28	4	-6	-10	x	x	x	x	x
COc1ccc2nc(Nc3ccccc3)sc2c1	15	-1	56*	84*	70*	88*	88*	98*	61*	84*
COc1ccc2nc(NC(=O)Nc3ccccc3OC)sc2c1	5	8	81*	93*	44	-8	-7	7	64*	-3
Cc1ccc(-c2nc3ccsc3c(=O)o2)cc1	-1	27	55*	52*	-13	37	30	67*	16	56*
Oc1ccc(-c2csc(-c3cccnc3)n2)cc1O	4	12	-13	0	-3	x	x	x	x	x
O=C(Nc1cccc2nsnc12)c1ccc2c(c1)OCO2	-4	-407	69*	60*	52*	30	66*	77*	67*	11
COc1ccc(C(=O)Nc2nc3ccccc3s2)cc1	6	-28	96*	93*	89*	-9	94*	101*	88*	85*
O=C(Oc1ccccc1)c1ccc(NC(=O)c2ccco2)cc1	16	5	7	91*	66*	33	66*	85*	78*	36
O=C(CNS(=O)(=O)c1ccccc1)NCC(=O)OCc1ccc(Cl)cc1	-3	21	-2	12	3	x	x	x	x	x
CS(=O)(=O)c1ccc2sc(NC(=O)c3cc4ccccc4o3)nc2c1	1	-415	77*	28	46	-4	-6	0	38	23
Cc1csc(NC(=O)c2ccc(Br)s2)n1	-6	-19	55*	26	30	46	43	77*	48	26
CC1=NN(C(N)=S)C(=O)C1N=Nc1cccc([N+](=O)[O-])c1 (configuration not stated)	4	32	83*	76*	80*	4	5	-2	16	7
N/C(=N\OC(=O)c1ccc(Cl)cc1)c1nonc1N	24	0	97*	100*	94*	98*	100*	103*	98*	95*
Cc1cc(C(=O)N2CCN(S(=O)(=O)c3ccc(F)c(Cl)c3)CC2)c(C)o1	x	14	-1	3	-5	x	x	x	x	x
Cc1[nH]n(-c2ccccc2)c(=O)c1N=Nc1ccc(C(=O)O)cc1	-6	28	-11	8	2	x	x	x	x	x
